Among all 5,500 compounds or so, about 2,000 (36%) were called active. Roughly 18% stayed inconclusive and do not appear here. Rule as the data show it: active = normalized growth mostly below about 0.91 (no sharp cut-off); inconclusive = no clear call, values can overlap the other calls; inactive = mostly above about 0.92. This is one part of the list.
Test: chemical genetic growth profiling, strain panel (AID 1159580);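 also: tested at 20 µM; growth read once vehicle control cultures reached saturation at 30 °C; 1 = growth at the plate median or of vehicle wells; lower values mean less growth of the strain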
Details: growth OD

Measured: normalized growth

CCOC([O-])=Nc1c[n+](N2CCOCC2)no1
inactive: S. cerevisiae deletion strains, locus YJR075W, strain HOC1, hits give low values 1.01 | S. cerevisiae deletion strains, locus YKL009W, strain mrt4, hits give low values 1.05 | S. cerevisiae deletion strains, locus YKL068W, hits give low values 0.993 | S. cerevisiae deletion strains, locus YKL085W, strain MDH1 (second series), hits give low values 1.04 | S. cerevisiae deletion strains, locus YKL085W, strain MDH1, hits give low values 1.04 | S. cerevisiae deletion strains, locus YKL160W, strain elf1, hits give low values 0.984 | S. cerevisiae deletion strains, locus YKL190W, strain CNB1, hits give low values 1.01 | S. cerevisiae deletion strains, locus YKR001C, strain vps1, hits give low values 0.976 | S. cerevisiae deletion strains, locus YKR026C, strain gcn3, hits give low values 0.994 | S. cerevisiae deletion strains, locus YKR091W, strain srl3, hits give low values 0.995 | S. cerevisiae deletion strains, locus YLL001W, strain dnm1, hits give low values 0.988 | S. cerevisiae deletion strains, locus YLL026W, hits give low values 0.993 | S. cerevisiae deletion strains, locus YLL041C, strain sdh2, hits give low values 0.988 | S. cerevisiae deletion strains, locus YLR027C, strain aat2, hits give low values 0.997 | S. cerevisiae deletion strains, locus YLR039C, strain RIC1, hits give low values 1.02 | S. cerevisiae deletion strains, locus YLR058C, strain SHM2, hits give low values 1.01 | S. cerevisiae deletion strains, locus YLR102C, strain apc9, hits give low values 0.999 | S. cerevisiae deletion strains, locus YLR113W, strain HOG1, hits give low values 1.01 | S. cerevisiae deletion strains, locus YLR221C, strain rsa3, hits give low values 0.985 | S. cerevisiae deletion strains, locus YLR258W, strain gsy2, hits give low values 0.999 | S. cerevisiae deletion strains, locus YLR262C, strain YPT6 (second series), hits give low values 1.01 | S. cerevisiae deletion strains, locus YLR262C, strain YPT6, hits give low values 1.05 | S. cerevisiae deletion strains, locus YLR268W, strain sec22, hits give low values 0.964 | S. cerevisiae deletion strains, locus YLR320W, strain mms22, hits give low values 0.987 | S. cerevisiae deletion strains, locus YLR330W, strain CHS5, hits give low values 1.01 | S. cerevisiae deletion strains, locus YLR342W, strain FKS1 (second series), hits give low values 1.02 | S. cerevisiae deletion strains, locus YLR342W, strain FKS1, hits give low values 1 | S. cerevisiae deletion strains, locus YLR357W, strain rsc2, hits give low values 0.984 | S. cerevisiae deletion strains, locus YLR370C, strain arc18, hits give low values 0.982 | S. cerevisiae deletion strains, locus YLR371W, strain rom2, hits give low values 0.994 | S. cerevisiae deletion strains, locus YLR384C, strain iki3, hits give low values 0.994 | S. cerevisiae deletion strains, locus YLR418C, strain cdc73, hits give low values 0.993 | S. cerevisiae deletion strains, locus YML016C, strain PPZ1, hits give low values 1.02 | S. cerevisiae deletion strains, locus YML032C, strain rad52, hits give low values 0.984 | S. cerevisiae deletion strains, locus YML120C, strain ndi1, hits give low values 0.994 | S. cerevisiae deletion strains, locus YML124C, strain tub3, hits give low values 1 | S. cerevisiae deletion strains, locus YMR058W, strain fet3, hits give low values 0.995 | S. cerevisiae deletion strains, locus YMR078C, strain ctf18, hits give low values 0.996 | S. cerevisiae deletion strains, locus YMR125W, strain sto1, hits give low values 1.01 | S. cerevisiae deletion strains, locus YMR129W, hits give low values 0.994 | S. cerevisiae deletion strains, locus YMR205C, strain PFK2, hits give low values 0.995 | S. cerevisiae deletion strains, locus YMR223W, strain ubp8, hits give low values 0.998 | S. cerevisiae deletion strains, locus YMR231W, strain pep5, hits give low values 0.994 | S. cerevisiae deletion strains, locus YMR263W, strain SAP30, hits give low values 1.02 | S. cerevisiae deletion strains, locus YMR307W, strain GAS1, hits give low values 1.04 | S. cerevisiae deletion strains, locus YNL067W, strain RPL9B, hits give low values 1 | S. cerevisiae deletion strains, locus YNL071W, strain lat1, hits give low values 1 | S. cerevisiae deletion strains, locus YNL128W, strain TEP1, hits give low values 1.01 | S. cerevisiae deletion strains, locus YNL153C, strain GIM3, hits give low values 1 | S. cerevisiae deletion strains, locus YNL183C, strain NPR1, hits give low values 0.999 | S. cerevisiae deletion strains, locus YNL209W, strain ssb2, hits give low values 0.993 | S. cerevisiae deletion strains, locus YNL233W, strain BNI4, hits give low values 1.02 | S. cerevisiae deletion strains, locus YNL248C, strain rpa49, hits give low values 0.992 | S. cerevisiae deletion strains, locus YNL250W, strain rad50, hits give low values 0.982 | S. cerevisiae deletion strains, locus YNL271C, strain bni1, hits give low values 0.981 | S. cerevisiae deletion strains, locus YNL298W, strain CLA4, hits give low values 0.982 | S. cerevisiae deletion strains, locus YNL307C, strain MCK1, hits give low values 1.01 | S. cerevisiae deletion strains, locus YNL322C, strain KRE1 (second series), hits give low values 0.99 | S. cerevisiae deletion strains, locus YNL322C, strain KRE1, hits give low values 1.01 | S. cerevisiae deletion strains, locus YNR049C, strain mso1, hits give low values 0.988 | S. cerevisiae deletion strains, locus YNR052C, strain pop2, hits give low values 0.989 | S. cerevisiae deletion strains, locus YOL006C, strain TOP1, hits give low values 1.03 | S. cerevisiae deletion strains, locus YOL012C, strain htz1 0.747 | S. cerevisiae deletion strains, locus YOL147C, strain pex11, hits give low values 0.978 | S. cerevisiae deletion strains, locus YOR001W, strain rrp6, hits give low values 1.01 | S. cerevisiae deletion strains, locus YOR061W, strain CKA2, hits give low values 1.02 | S. cerevisiae deletion strains, locus YOR069W, strain VPS5, hits give low values 1.01 | S. cerevisiae deletion strains, locus YOR070C, strain gyp1, hits give low values 0.994 | S. cerevisiae deletion strains, locus YOR080W, strain dia2, hits give low values 0.997 | S. cerevisiae deletion strains, locus YOR083W, strain WHI5, hits give low values 0.988 | S. cerevisiae deletion strains, locus YOR106W, strain vam3, hits give low values 1.01 | S. cerevisiae deletion strains, locus YOR136W, strain idh2, hits give low values 0.993 | S. cerevisiae deletion strains, locus YOR144C, strain elg1, hits give low values 0.991 | S. cerevisiae deletion strains, locus YOR184W, strain ser1, hits give low values 1 | S. cerevisiae deletion strains, locus YOR231W, strain MKK1, hits give low values 1.01 | S. cerevisiae deletion strains, locus YOR265W, strain rbl2, hits give low values 0.991 | S. cerevisiae deletion strains, locus YOR270C, strain vph1, hits give low values 1.04 | S. cerevisiae deletion strains, locus YOR290C, strain snf2, hits give low values 0.992 | S. cerevisiae deletion strains, locus YOR316C, strain cot1, hits give low values 0.998 | S. cerevisiae deletion strains, locus YPL051W, strain arl3, hits give low values 0.995 | S. cerevisiae deletion strains, locus YPL055C, strain LGE1, hits give low values 1.04 | S. cerevisiae deletion strains, locus YPL078C, strain atp4, hits give low values 1 | S. cerevisiae deletion strains, locus YPL106C, strain sse1, hits give low values 0.963 | S. cerevisiae deletion strains, locus YPL240C, strain hsp82, hits give low values 0.981 | S. cerevisiae deletion strains, locus YPL241C, strain CIN2, hits give low values 1.01 | S. cerevisiae deletion strains, locus YPL256C, strain CLN2, hits give low values 1.04 | S. cerevisiae deletion strains, locus YPR119W, strain clb2, hits give low values 0.994 | S. cerevisiae deletion strains, locus YPR141C, strain kar3, hits give low values 0.983 | S. cerevisiae deletion strains, locus YPR163C, strain tif3, hits give low values 0.984 | S. cerevisiae deletion strains, locus YPR167C, strain met16, hits give low values 1 | S. cerevisiae deletion strains, strain wtn01, hits give low values 0.98 | S. cerevisiae strains, strain wild type, hits give low values 1.02
